Reference: PubChem BioAssay AID1021 (Emory University Molecular Libraries Screening Center, 2008)
“And” between values parts separate entries of the source, which are not always exact repeats. Equal entries are not always repeated. Hit rate of the full screen: of about 220,000 compounds, about 2,100 (0.95%) were called active.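 The calls were made as follows: active = compounds that cut the binding signal by more than half at the single screening dose; inactive = the rest.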 This excerpt belongs to a sample that is enriched for actives.

Target: Induced myeloid leukemia cell differentiation protein Mcl-1 (Homo sapiens) (UniProt Q07820)
Sequence (Q07820 whole entry, looked up): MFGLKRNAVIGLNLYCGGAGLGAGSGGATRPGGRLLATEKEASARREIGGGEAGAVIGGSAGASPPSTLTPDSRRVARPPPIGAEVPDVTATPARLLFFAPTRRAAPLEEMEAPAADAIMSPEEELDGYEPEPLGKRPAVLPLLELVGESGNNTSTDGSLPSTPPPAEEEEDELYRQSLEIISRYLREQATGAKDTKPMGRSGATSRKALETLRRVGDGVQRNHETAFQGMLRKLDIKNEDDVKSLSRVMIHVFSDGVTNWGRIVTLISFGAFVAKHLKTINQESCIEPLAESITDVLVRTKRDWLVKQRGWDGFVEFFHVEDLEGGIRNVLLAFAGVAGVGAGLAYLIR
Assay: Mcl-1/Bid binding inhibitors, primary screen, biochemical, TR-FRET, 1536-well (AID 1021);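 also: His-tagged Mcl-1 with europium anti-His antibody binding Bid BH3 peptide; 0% = Mcl-1 plus peptide wells and 100% = peptide-only wells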
Settings: TR-FRET Mcl-1/Bid-Dy647 peptide binding, at 21.7 µM, active compounds read high

inhibition, inactive:
Cc1ccc(N=Nc2c(C)[nH]n(-c3ccccc3)c2=O)cc1 -11.4%
Cc1cc(NC(=O)c2cccc(N3C(=O)CCC3=O)c2)no1 -19.2%
CCOC(=O)N/N=C1\CC(C)S(=O)(=O)c2ccc(Cl)cc21 (stereo unspecified) -6.47%
COc1ccccc1NC(=O)CSc1nc2sc(C)c(C)c2c(=O)n1Cc1ccco1 -24.2%
Cc1ccc(-c2nc3ccccc3[nH]c2=O)cc1 -0.25%
COc1cccc(OC)c1CN(C)C(=O)c1cnccc1C(F)(F)F -18.2%
COc1ccc(C(=O)COC(=O)COc2ccc(C)c(C)c2)cc1 11.1%
NCC(=O)c1cccc2ccc[n+]([O-])c12 -13.8%
CCN1C(=O)/C(=C2/Sc3ccccc3N2CCCS(=O)(=O)O)SC1=S -30.2% and -29.9%
O=[N+]([O-])c1ccc(N2CCSCC2)cc1O -15.7%
COC(=O)N/N=C/c1ccc(-c2ccc(Cl)c(Cl)c2)o1 15.5%
O=C(CSc1nc2ccccc2o1)N/N=C/c1ccccc1C(=O)O -19.1%
CN1C2CCC1/C(=C\c1ccccc1Cl)C(=O)/C2=C\c1ccccc1Cl 7.72%
Cc1ccc(C)c(SCc2nc3sc(C(=O)O)c(C)c3c(=O)[nH]2)c1 -24.1%
Cc1nn(Cc2ccccc2)c2c1C(c1ccccc1)C(C#N)=C(N)O2 (stereo unspecified) -17.5%
O=C(N/N=C/c1ccc(Br)o1)c1cncc(Br)c1 -13.1%
COc1cc(S(=O)(=O)N(Cc2cccs2)C2CC2)ccc1-n1cnnn1 1.4%
CN(C)/C=C(/C(=O)c1ccccc1Cl)S(C)(=O)=O -0.7%
CCOC(=O)c1c(NC(=S)NC)sc2c1CCCC2 -22.5%

inhibition, active:
CCOC(=O)CNC(=O)CSc1nnc(COc2ccc(Cl)cc2)n1CC 59%
O=[N+]([O-])C(=c1ccc2c(c1)N1C3=C(CCCC3)CC3CCCCC31N=2)[N+](=O)[O-] (stereo unspecified) 78.9%
Cc1c(/C=N/N2C(=O)C3C4C=CC(C4)C3C2=O)c2ccccc2n1C (stereo unspecified) 59.1%
CCS(=O)(=O)c1ccc2c(c1)N(S(=O)(=O)c1ccccc1)CC(C(=O)O)O2 (stereo unspecified) 52.3%
CC(=O)Nc1cc(C(=O)O)ccc1S(=O)(=O)c1ccc(Cl)cc1 83%
Cc1ccc(NC(=S)N2CCN(c3ncccn3)CC2)cc1C 92.2%
CCOC(=O)Nc1ccc2c(c1)N(C(=O)CCN1CCN(CCO)CC1)c1ccccc1CC2 51.3%
